Drawing on PubChem BioAssay, this text covers cell count and luciferase signal for 13 compounds.

The structures appear in SMILES notation. Active and inactive are the calls of the source.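 The calls were made as follows: active = luciferase signal above three times the same-plate solvent-only control wells; inactive = the rest.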

Mitogen-activated protein kinase 7 (Homo sapiens), sequence (Q13164 whole entry, looked up, the tested form may be a part): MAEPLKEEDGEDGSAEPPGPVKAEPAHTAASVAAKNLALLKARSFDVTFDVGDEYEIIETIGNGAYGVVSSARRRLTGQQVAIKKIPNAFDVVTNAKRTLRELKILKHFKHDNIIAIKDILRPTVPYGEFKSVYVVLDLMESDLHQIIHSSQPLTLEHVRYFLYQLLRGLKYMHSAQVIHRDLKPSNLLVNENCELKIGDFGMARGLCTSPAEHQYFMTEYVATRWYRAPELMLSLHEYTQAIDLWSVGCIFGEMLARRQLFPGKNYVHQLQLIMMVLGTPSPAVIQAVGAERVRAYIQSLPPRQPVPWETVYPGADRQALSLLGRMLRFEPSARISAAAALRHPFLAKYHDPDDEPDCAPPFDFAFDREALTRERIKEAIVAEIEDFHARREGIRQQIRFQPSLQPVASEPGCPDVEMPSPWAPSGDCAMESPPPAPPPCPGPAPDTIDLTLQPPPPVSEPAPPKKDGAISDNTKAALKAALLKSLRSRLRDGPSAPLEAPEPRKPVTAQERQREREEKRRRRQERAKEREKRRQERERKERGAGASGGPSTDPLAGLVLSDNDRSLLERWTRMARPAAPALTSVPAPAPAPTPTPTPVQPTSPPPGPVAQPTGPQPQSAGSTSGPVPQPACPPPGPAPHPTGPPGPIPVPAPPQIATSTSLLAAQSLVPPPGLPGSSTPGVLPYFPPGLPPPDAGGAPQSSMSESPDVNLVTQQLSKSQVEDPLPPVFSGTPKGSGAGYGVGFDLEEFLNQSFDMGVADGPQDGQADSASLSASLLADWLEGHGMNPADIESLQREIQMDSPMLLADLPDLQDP

Test system in one assay: not listed separately
The assay can be described thus: sensitizers of A549 cells to miR-34 induction, primary screen, imaging, A549 dox-inducible miR-34, nuclei and caspase counts (AID 1347080). The settings on record: A549 miR-34 inducible, Hoechst nuclei count, 48 h; measured here: total cells without miR-34 induction.
For the compound `O=C1OCCN1/N=C/c1ccc([N+](=O)[O-])o1`, the cell count stood at 10900.
Still for that read-out and setting: with `O=C1CC2OCC=C3CN4CC[C@]56c7ccccc7N1C5[C@H]2[C@H]3CC46` (stereo partly drawn) the figure was 12700.
Turning to `CNC(C)[C@@H]1CC[C@@H](N)[C@@H](OC2[C@@H](N)C[C@@H](N)[C@H](OC3OC[C@](C)(O)[C@H](NC)[C@H]3O)[C@H]2O)O1` (stereo partly drawn), the cell count came out at 13000.

The next assay addresses Mitogen-activated protein kinase 7 (Homo sapiens) (UniProt Q13164). The assay can be described thus: ERK5 transactivation activators in reporter cells, primary screen, cell-based, HTS (AID 1508626).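 Also: luciferase driven by Gal4-ERK5 fusion binding five Gal4 sites before minimal TATA.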 The settings on record: HeLa Gal4-ERK5 transactivation, 18 h, at 5 µM, stronger effect = higher value.
As for `O=C(NC(=O)c1ccccc1Cl)Nc1ccc(OC(F)(F)F)cc1`, the luciferase signal is 68 AU (inactive).
Turning to `C=C[C@@H]1C2=CCOC(=O)C2=CO[C@H]1O[C@@H]1O[C@H](CO)[C@@H](O)[C@H](O)[C@H]1O`, the luciferase signal is 64 AU (inactive).
Still for that read-out and setting: with `CNC(Cc1c[nH]c2ccccc12)C(=O)O` (stereo not drawn) the figure was 36 AU (inactive).
On to `CC1(C)N([O-])[N+](=O)C1(C)Br` (stereo not drawn), for which the luciferase signal is 44 AU (inactive).
On the same count and under the same terms, under `CC1(C)C2C[C@@H](O)[C@]3(C)C(CC[C@@]4(C)[C@H](c5ccoc5)OC(=O)[C@H]5O[C@]543)[C@@]2(C)[C@@H](O)C[C@H]1O` (stereo partly drawn) stands 32 AU (inactive); under `C=C1C2CC[C@H]3[C@]4(C)C[C@H](OC5OC(CO)C(OS(=O)(=O)O)C(OS(=O)(=O)O)C5OC(=O)CC(C)C)C[C@@H](C(=O)O)[C@H]4CC[C@]3(C2)[C@H]1O` (stereo partly drawn), 160 AU (inactive).
On the same count and under the same terms, under `c1cc2c(cc1[C@H]1OC[C@H]3[C@@H]1CO[C@H]3c1ccc3c(c1)OCO3)OCO2` stands 52 AU (inactive).
The same measure, in the same setting: with `COc1ccc2c(c1OC)C(=O)O[C@H]2[C@H]1c2cc3c(cc2CCN1C)OCO3` the figure was 76 AU (inactive).
Regarding `O=c1ccc2c(O)c3ccoc3cc2o1`, the luciferase signal was 32 AU (inactive).
With `CC12CCCCC1(Br)[N+](=O)N2[O-]` (stereo not drawn), the luciferase signal was 64 AU (inactive).
